# Source: PubChem BioAssay (Tox21)
# “And” between values parts separate entries of the source, which are not always exact repeats. Identical values can stand only once. Inconclusive results are not listed. Entries that show only a call come without a potency. More than one record can exist for a structure, and the calls need not agree. The source made the active and inactive calls. Calls come from the whole dose curve; as a rule, active = well fitted inhibition curve with a large enough effect in the signal ratio in the repeat runs, with a control signal flat; inconclusive = weak or mixed curves, or effect the other way; inactive = flat fitted curve, though single readings scatter; the % refers to the signal ratio.
# Biological target: D(2) dopamine receptor (Homo sapiens) (UniProt P14416)
# Experiment: Dopamine D2 receptor (DRD2) small molecule antagonists, cell-based qHTS assay (AID 1963595)
# Conditions: HEK293-DRD2 cAMP HTRF antagonist mode; series mostly up to 92.4 µM; activity change, negative = inhibition: at the top concentration
# From the text: National Center for Advancing Translational Sciences [NCATS]
# Division of Preclinical Innovation [DPI]
# U.S. Environmental Protection Agency [EPA]
# National Institutes of Environmental Health Sciences [NIEHS]
# National Toxicology Program [NTP]
# U.S. Food and Drug Administration [FDA]
# DRD2 is the D2 subtype of the dopamine receptor, which is coupled to Gi subtype of G protein-coupled receptor. This G protein-coupled receptor inhibits adenylyl cyclase activity. The DRD2-HEK293 cell line stably expressing D2 dopamine receptor can be used for screening agonists and antagonists of interactions between D2 and its ligands. The Hek293-DRD2 cAMP assay is based on HTRF technology. It measures changes of cAMP accumulation in response to Gi coupled GPCR activation or inhibition.
# Tox21 Assay Protocol Summary:
# DRD2-Hek293 cells were dispensed at 600 cells/3uL/well in 1536-well white plates using a Multidrop Dispenser. After the assay plates were incubated at a 37 C/5% CO2 incubator for 24 h, 1 uL of Ro20-1724 at final concentration of 0.1 mM was transferred to the assay plate by a Flying Reagent Dispenser. Following Ro20-1724 addition, 23 nL of compound dissolved in DMSO, positive controls or DMSO only was added to the assay plates via Wako pintool station. The assay plates were incubated at room temperature for 10 min. Next, 1 uL of mixture of NKH477 (final concentration at 200 nM) and quinpirole (final concentration at 12 nM) was added into the plates. After the assay plates were incubated at room temperature for an additional 30 min, 2.5 ul/well of cAMP-d2 and 2.5 ul/well of anti-cAMP-cryptate were added respectively into the assay plates using a Flying Reagent Dispenser. The plates were incubated at room temperature for 1 h. The fluorescence intensity in the plates was measured at 340 nm excitation and 665 & 620 nm emission by an Envision plate reader.
# Potency is the fitted concentration of half-maximal effect.
# Sequence of D(2) dopamine receptor (Homo sapiens) (P14416 whole entry, looked up): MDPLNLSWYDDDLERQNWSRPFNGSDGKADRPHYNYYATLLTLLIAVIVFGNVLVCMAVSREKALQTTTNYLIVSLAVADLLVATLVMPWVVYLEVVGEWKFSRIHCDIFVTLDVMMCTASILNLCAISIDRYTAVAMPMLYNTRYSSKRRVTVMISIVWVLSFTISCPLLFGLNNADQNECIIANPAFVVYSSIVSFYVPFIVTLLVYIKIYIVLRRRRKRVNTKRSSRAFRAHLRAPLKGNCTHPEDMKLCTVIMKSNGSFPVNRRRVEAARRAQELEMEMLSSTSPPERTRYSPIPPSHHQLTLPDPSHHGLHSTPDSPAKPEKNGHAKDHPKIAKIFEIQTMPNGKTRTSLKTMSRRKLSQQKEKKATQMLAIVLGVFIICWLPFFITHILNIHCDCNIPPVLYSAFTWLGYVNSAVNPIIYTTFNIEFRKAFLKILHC
SMILES,"activity change, negative = inhibition",Potency
NC(=O)CF,1.25% (inactive),
COP(=S)(OC)Oc1ccc([N+](=O)[O-])cc1,,inactive
CCCCn1cc[n+](C)c1C,,inactive
CCc1cccc(C)c1N(C(=O)CCl)C(C)COC (stereo not given),,inactive
COCC(=O)N(c1c(C)cccc1C)C(C)C(=O)OC (stereo not given),,inactive
CC(C(=O)c1ccccc1)N(C)C (stereo not given),-1.99% [at 42.5 µM] (inactive),
Clc1ccc(C(Cl)(Cl)Cl)c(Cl)c1,-4.81% (inactive),
C[C@]1(O)CC[C@H]2[C@@H]3CCC4=CC(=O)CC[C@]4(C)[C@@]3(F)[C@@H](O)C[C@@]21C,-8.62% (inactive),
CCCC[N+]1(C)CCCC1,,inactive
CCCCCCCCCCCC(=O)O,,inactive
CN(C)CCc1ccc(O)cc1,1.34% [at 42.5 µM] (inactive),
Clc1ccc(Cl)c(Cl)c1,,inactive
N#CC1(N=NC2(C#N)CCCCC2)CCCCC1,-2.51% (inactive),
CN(C)[C@@H]1C(=O)C(C(N)=O)=C(O)[C@@]2(O)C(=O)C3=C(O)c4c(O)cccc4[C@@](C)(O)[C@H]3C[C@@H]12,,inactive
CN(C)c1ccccc1,,inactive
C[C@@H]1O[C@@H](O[C@H]2C[C@@H](O)[C@]3(CO)[C@H]4[C@H](O)C[C@]5(C)[C@@H](C6=CC(=O)OC6)CC[C@]5(O)[C@@H]4CC[C@]3(O)C2)[C@H](O)[C@H](O)[C@H]1O,,inactive
O=P(OCCCl)(OCCCl)OCCCl,,inactive
CCCCC(CC)C(=O)Cl (stereo not given),,inactive
O=C(O)C(F)(F)C(F)(F)C(F)(F)C(F)(F)C(F)(F)C(F)(F)C(F)(F)C(F)(F)F,3.8% (inactive),
O=C([O-])c1ccccn1.O=C([O-])c1ccccn1.O=C([O-])c1ccccn1.[Cr+3],-7.66% (inactive),

SMILES,"activity change, negative = inhibition",Potency
C1=Cc2cccc3cccc1c23,,inactive
CCCCN(CC)c1c([N+](=O)[O-])cc(C(F)(F)F)cc1[N+](=O)[O-],,inactive
CC(C)CON=O,,inactive
O=C(O)COc1cc(Cl)c(Cl)cc1Cl,,inactive
CCCC[N+]1(C)CCCCC1,,inactive
CCOS(C)(=O)=O,8.79% (inactive),
Oc1cc(Cl)ccc1Cl,,inactive
COC(=O)Nc1cccc(OC(=O)Nc2cccc(C)c2)c1,,inactive
C#CCOS(=O)OC1CCCCC1Oc1ccc(C(C)(C)C)cc1 (stereo not given),,inactive and 54.5 µM (active)
CON(C)C(=O)Nc1ccc(Cl)cc1,3.25% (inactive),
CCCN(CCC)N=O,,inactive
CCCCOC(=O)COC(=O)c1ccccc1C(=O)OCCCC,,inactive
Cc1ccc(N)c(C)c1,,inactive
CC1(C)C(=O)NC(=O)NC1=O,-4.74% (inactive),
Cc1cccc(N)c1,,inactive
CCNc1nc(Cl)nc(NCC)n1,,inactive
C[N+](C)(C)CC(=O)O,,inactive
CCC(C)(C#N)N=NC(C)(C#N)CC (stereo not given),0.0347% (inactive),
Cc1cccc(C)c1N,,inactive
c1cc2c(c(N3CCNCC3)c1)OCCO2,-0.483% [at 42.5 µM] (inactive),
